# According to PubChem BioAssay (NCI):
# This is part of a sample that, as a whole, favours compounds with a hit. Of some 79,000 tested, about 15% had one in any assay. The source made the active and inactive calls. No stated cut-off is given here; in the data, active means growth inhibition above about 70%; inactive means the rest.
# Test: NCI Yeast Anticancer Drug Screen. Data for the wt1 strain (AID 149);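 further: 0% = growth of vehicle-treated wt1 cultures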
# Settings: S. cerevisiae wt1 strain (SPY 50644) growth inhibition, active compounds read high
# Procedure: Growth inhibition of yeast strains with defined genetic alterations is measured as a screen for potential anti-cancer activity. Selected strains with alterations in DNA damage repair or cell cycle control were exposed to compounds and growth inhibition was measured relative to vehicle treated controls. The strain used in this assay is wt1
Structure (SMILES),growth inhibition (at 1.2 µM),growth inhibition (at 3.7 µM),growth inhibition (at 11.0 µM),growth inhibition (at 33.0 µM),growth inhibition (at 100.0 µM)
CC[N+]1(C)CCC(O)(/C=C/c2ccc(Cl)c(Cl)c2)C(C(=O)/C=C/c2ccc(Cl)c(Cl)c2)C1 (stereo not given),-29% (inactive),30% (inactive),99% (active),99% (active),98% (active)
COc1ccc2nc3cccc([N+](=O)[O-])c3c(NCCCO)c2c1,15% (inactive),62% (inactive),94% (active),97% (active),97% (active)
COc1cc(C(C)C(C(=O)O)C(=O)C(=O)O)cc(OC)c1OC (stereo not given),0% (inactive),2% (inactive),3% (inactive),4% (inactive),5% (inactive)
CCCCCCC(CCl)c1sc(-c2csc(CCNC(=O)OC(C)(C)C)n2)nc1C(=O)OC (stereo not given),-1% (inactive),-4% (inactive),-5% (inactive),-5% (inactive),30% (inactive)
CCOc1ccc2ccc3cccnc3c2n1,-5% (inactive),-2% (inactive),2% (inactive),18% (inactive),48% (inactive)
COc1ccc2cc(CN3CCC(C4CCN(Cc5ccc6cc(OC)ccc6c5)CC4)CC3)ccc2c1,-1% (inactive),-16% (inactive),5% (inactive),8% (inactive),98% (active)
Cc1c2ccncc2c(C)c2c1oc1ccccc12,1% (inactive),2% (inactive),10% (inactive),89% (active),97% (active)
O=c1c(Br)cc2c(-c3ccccc3)c3cc(Br)c(O)c(Br)c3oc-2c1Br,-1% (inactive),11% (inactive),9% (inactive),0% (inactive),-4% (inactive)
